HT1080-NT tox: kills 2HG-producing HT-1080-NT fibrosarcoma cells | actives 1.6% (n = 360,000) | Potency, µM (doses to about 46.1 µM), for the others: at the top dose activity, negative = less viability, hits mostly cytotoxic | HT-1080-NT fibrosarcoma viability, CellTiter-Glo ATP luminescence, 48 h;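 note: NT is the 2HG producing partner of a matched IDH1 knockdown line; 0% = DMSO-treated cells and -100% = media-only wells without cells; nearly all actives have a fitted effect of over 55% in size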
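Fibrosarcoma NT cells, 750 per well in 5% FBS RPMI, were exposed to compound for 48 hours. Viability: CellTiter-Glo luminescence.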
SW480 rereplic: inducers of DNA re-replication in SW480 colon cancer cells. SW480 DNA re-replication, Hoechst DNA content imaging, 48 h. Potency, µM (highest dose often 46.1 µM), without a hit: top-dose re-replication activation, most hits filed as activators. actives 1.8% (n = 340,000). AID 624297; note: % of control where 0% means no effect; nearly all actives have a fitted effect of over 55% in size
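Image-based read-out: total Hoechst fluorescence of nuclei (405 nm excitation, 500-530 nm emission), with hits raising the fraction of high-intensity nuclei. SW480 colon cells incubated 48 hr with compounds at 37 C.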
MCF10A rerep: inducers of DNA re-replication in MCF 10A breast cells; actives 2.9% (n = 350,000); Potency, µM (highest dose often 46.1 µM), for the others: top-dose activity, positive = re-replication, actives largely listed as activators; MCF 10A DNA re-replication, Hoechst nuclear intensity, 48 h; note: % of control where 0% means no effect; nearly all actives have a fitted effect of over 50% in size
HT1080 IDH1KD tx: HT-1080 IDH1 knockdown cell toxicity (counter line). HT-1080 IDH1 knockdown viability, ATP luminescence, 48 h. Potency, µM (doses to about 46.1 µM), inactives show at the highest dose activity, negative = toxicity, most hits filed as cytotoxic. actives 2% (n = 360,000);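 note: 0% = DMSO wells and -100% = cell-free medium wells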
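In this qHTS, HT-1080 cells depleted of IDH1 are exposed for 48 h at 37 °C to compound titrations. Toxicity is scored from CellTiter-Glo luminescence, with DMSO as full viability and medium alone as none.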
KB-V1 cytotox: KB-V1 MDR subline cytotoxicity. KB-V1 MDR cells viability, CellTiter-Glo, 72 h. actives 3.4% (n = 400,000). Potency, µM (top dose mostly 46.1 µM), usual class: cytotoxic; note: % is set by controls: 0 for no effect and ±100 for the full control effect; nearly all actives have a fitted effect of over 60% in size
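qHTS viability screen in drug-selected KB-V1 MDR cells: 72 h compound treatment at 37 degrees C, ATP luminescence end point.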
KB-3-1 tox: KB-3-1 parental cell cytotoxicity | Potency, µM (doses to about 46.1 µM), most hits filed as cytotoxic | AID 1347075 | KB-3-1 viability, CellTiter-Glo ATP luminescence, 72 h | actives 1.4% (n = 400,000); note: % is set by controls: 0 for no effect and ±100 for the full control effect; nearly all actives have a fitted effect of over 60% in size
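Using CellTiter-Glo luminescence, growth of non-resistant KB-3-1 adenocarcinoma cells is assessed 72 h after pin-tool compound addition at 37 °C. Normalized responses across the concentration series yield fitted curves.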
Starred values were filed as active, the others as inactive; i = inactive; ? = inconclusive; . = no result shown; [ ] = another dose, or the depositor's remark. Sampled rows, rich in hits. Any-hit rate of the full collection: about 7.9%. Calls come from the whole dose curve; as a rule, active = well fitted curve in the direction sought with a large enough effect; inconclusive = small, poorly fitted or top-dose-only effect, or another doubt; inactive = no such curve, though single readings can be large; an effect the other way counts as inactive or inconclusive. Potency is the fitted concentration of half-maximal effect.

SMILES | HT1080-NT tox | SW480 rereplic | MCF10A rerep | HT1080 IDH1KD tx | KB-V1 cytotox | KB-3-1 tox
O=C(Nc1nccs1)c1cnccn1 | 7% | -8% | 20% | 26% | i | i
O=C(CN1CCN(c2ncc(C(F)(F)F)cc2Cl)CC1)NCCNc1ncc(C(F)(F)F)cc1Cl | ? | ? | 18µM* | 18µM* | ? | i
COc1cccc(-c2ccc(C#N)c(OC(=O)c3c(Cl)cccc3Cl)n2)c1 | -11% | -68% | 25% | -28% | 16µM* | i
Cc1ccc(-c2nnc(Nc3ccc(Br)cc3)c3ccccc23)cc1S(=O)(=O)N1CCCCC1 | . | . | . | . | i | i
Cc1nc(SCc2ccc(Br)cc2)[nH]c(=O)c1C | ? | -5% | 7.3µM* | ? | i | i
Cc1ccc2nc(-c3ccc(C)o3)c(Nc3ccc(F)cc3)n2c1 | 19% | . | . | 19% | . | .
O=S(=O)(Nc1ccc2c(c1)nc1n2CCN(Cc2ccccc2)C1)c1ccc(Cl)cc1 | -24% | ? | ? | -27% | i | ?
O=C(N/N=C/c1ccc(Sc2nc3ccccc3[nH]2)o1)c1ccncc1 | 4% | -6% | 10% | -2% | i | i
Cc1cc(C)cc(NC(=O)CSc2nc(-c3cccc(Cl)c3)nc3c2Cc2c(CO)cnc(C)c2O3)c1 | . | . | . | . | i | i
Cc1nc2c3ccccc3n(Cc3ccccc3F)c2s1 | -19% | 17% | 15µM* | -23% | ? | i
Cc1c(C(=O)N/N=C/c2ccc(Cl)cc2)[nH]c2ccc(Cl)cc12 | 5.8µM* | 2.1µM* | ? | 3.3µM* | ? | 1µM*
COc1ccccc1NS(=O)(=O)c1cccc(C(=O)N2CCCCCCC2)c1 | 10% | -4% | 0% | -2% | 16µM* | i
Cc1ccc2nc(SCC(=O)c3c(C)[nH]c4ccccc34)[nH]c2c1 | -13% | 9% | 13µM* | -3% | ? | i
COC1C=CC=C(C)C(=O)NC2=CC(=O)C(N)=C(CC(C)CC(OC)C(O)C(C)C=C(C)C1OC(N)=O)C2=O (stereo not given) | ? | 0.23µM* | 64% | 0.041µM* | i | i
O=C(CSc1nncn2c1cc1occc12)Nc1ccccc1C(F)(F)F | . | . | . | . | i | i
Brc1cccc(/C=N\n2cnnc2)c1 | 9% | -6% | 21% | 0% | ? | i
CC1=C(c2ccc(Cl)cc2)S(=O)(=O)NC1=NCc1ccc(C)cc1 | . | . | . | . | i | i
COC(=O)c1cc(=O)n(Cc2ccc(OC)c(OC)c2)c(=Nc2ccc(F)cc2)s1 | ? | 2% | ? | -16% | ? | 21µM*
COc1ccc(OC)c(C2C(C(=O)c3cc4ccccc4o3)=C(O)C(=O)N2c2cc(C)on2)c1 (stereo not given) | 12% | 2% | 8% | 10% | 3.7µM* | ?
Cc1cc(C(=O)Nc2sc3c(c2C#N)CCCC3)no1 | ? | 12µM* | ? | ? | ? | ?
Cc1ccc(S(=O)(=O)N2CCN(C(=O)c3ccc(N4CCCC4)c([N+](=O)[O-])c3)CC2)cc1 | 0% | ? | 2% | 11% | ? | i
CCOCCOC(=O)c1[nH]c2c(c1C)C(=O)CC(c1cccs1)C2 (stereo not given) | 0.46µM* | 1.2µM* | ? | 0.46µM* | 1.2µM* | 0.92µM*
CCOc1ccc(NS(=O)(=O)c2ccc(NC(=S)NC(=O)CC(C)C)cc2)cc1 | ? | ? | ? | -5%[9.24 µM] | ? | i
Fc1ccc(N2CCN(c3nc4ccccc4c4nc(-c5ccccc5)nn34)CC2)cc1 | . | . | . | . | ? | i
CN(CCCNC(=O)c1cc2c(Cl)nc3ccccc3c2s1)Cc1ccccc1 | 16µM* | 21µM* | ? | 16µM* | i | i
SMILES | HT1080-NT tox | SW480 rereplic | MCF10A rerep | HT1080 IDH1KD tx | KB-V1 cytotox | KB-3-1 tox
CC(C)(C)C1C/C(=C/c2ccccn2)C(=O)/C(=C/c2ccccn2)C1 (stereo not given) | 0.73µM* | 0.41µM* | ? | 0.65µM* | ? | ?
CCc1ccc(NC(=O)c2ccc(NC(=O)C3CCCO3)cc2)cc1 (stereo not given) | -8% | -5% | 3% | 0% | 23µM* | i
Cc1nn(-c2ccccc2)nc1CNC(=O)c1ncoc1-c1ccccc1 | ? | -2% | 23µM* | ? | i | i
Cc1cccc(N2CCN(C(=O)c3ccc4c(c3)N(Cc3ccccc3F)C(=O)c3ccccc3S4=O)CC2C)c1 (stereo not given) | . | . | . | . | i | ?
CC(=O)c1ccc2c(c1)C1C=CCC1C(c1cc3c(cc1Br)OCO3)N2 (stereo not given) | 5.8µM* | 12µM* | 4.1µM* | 3.7µM* | 6.5µM* | 5.8µM*
COc1ccc(CNC(=O)C2Cc3c(-c4cccc(C(C)=O)c4)ccnc3O2)cc1OC (stereo not given) | -28% | . | . | ? | i | ?
N#Cc1nc(-c2cccc3ccccc23)oc1NCCN1CCOCC1 | -22% | ? | 16µM* | 2% | i | i
O=C(CSc1nnc2scc(-c3ccc(Cl)cc3)n12)NCc1ccco1 | 5% | 0% | ? | 1% | 23µM* | i
COc1ccc2[nH]c(C)c(C(=O)CNc3nccs3)c2c1 | . | . | . | . | i | i
CSc1nnc2c3cc(F)ccc3n(Cc3ccccc3)c2n1 | -2% | -2% | 0% | -3% | ? | i
CCOc1ccccc1CNC(=O)CCCN1C(=O)CCn2nc(-c3cccn3C)cc21 | . | . | . | . | i | i
Nc1nc(CN2CCN(c3ccccc3F)CC2)nc(Nc2ccc3c(c2)OCCO3)n1 | -4% | 40% | ? | -19% | 9.2µM* | ?
CC1(C(=O)Nc2ccc3c(c2)OCCO3)CN(S(C)(=O)=O)CC(=O)N1CC(F)(F)F (stereo not given) | 7% | . | . | 6% | i | i
O=C(CSc1nnc(COc2ccccc2)o1)Nc1cc(C(F)(F)F)ccc1Cl | . | . | . | . | i | i
Cc1ccc(C(C)C)c(OCC(=O)Nn2c(=O)[nH]c3ccccc3c2=O)c1 | -6% | -2% | 0% | 2% | 21µM* | i
COc1ccc(NC(=O)CN2C(=O)C(C)(C)c3cc(S(=O)(=O)N4CCCCC4)ccc32)cc1Cl | . | . | . | . | i | i
O=C(NCCCN1CCN(c2ccc(F)cc2)CC1)c1cc2c(s1)-c1ccccc1OC2 | . | . | . | . | ? | i
CCOC(=O)C(O)C1CCc2c([nH]c3ccc(C)cc23)C1=O (stereo not given) | -7% | ? | ? | 0% | 18µM* | ?
O=C(N/N=C/c1ccc2c(c1)OCO2)c1ccccn1 | ? | 8% | 3% | ? | 15µM* | ?

Screens from PubChem BioAssay.
